Results published in PubChem BioAssay (NCI).
Compounds without any hit were thinned out: in the full panel of roughly 79,000, 15% have a hit. A number with no mark means an inactive call. Calls of active or inactive are those of the source. Cut-off read from the data, not from the text of the source: active = growth inhibition above about 70%; inactive = the rest.

Key:
[1] = NCI Yeast Anticancer Drug Screen. Data for the rad50 strain (AID 155);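 note: 0% = growth of vehicle-only cultures of the same strain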; conditions: S. cerevisiae rad50 strain growth inhibition; at 50.0 µM; hits give high values
Outline: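 Readout: growth inhibition relative to vehicle-treated cultures. Compound exposure was carried out in a genetically defined yeast strain deficient in DNA damage repair.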

[2] = NCI Yeast Anticancer Drug Screen. Data for the mec2-1 strain (AID 157); conditions: S. cerevisiae mec2-1 strain, at 50.0 µM, hits give high values
Outline: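 Test agents were screened against the mec2-1 yeast strain, with defined DNA repair or cell cycle alteration. Growth was scored as inhibition against vehicle-only controls.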

[3] = NCI Yeast Anticancer Drug Screen. Data for the sgs1 mgt1 strain (AID 161);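 note: 0% = growth of cultures given vehicle only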; conditions: S. cerevisiae sgs1 mgt1 strain, at 50.0 µM, hits give high values
Outline: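 Read-out: growth inhibition vs vehicle controls. Cells: mutant yeast strain deficient in DNA damage repair.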

[4] = NCI Yeast Anticancer Drug Screen. Data for the cln2 rad14 strain (AID 165);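 note: 0% = growth equal to vehicle treated cultures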; conditions: S. cerevisiae cln2 rad14 strain, at 50.0 µM, hits give high values
Outline: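 Growth of compound-exposed yeast (cln2 rad14 genotype) measured and expressed as inhibition relative to vehicle.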

[5] = NCI Yeast Anticancer Drug Screen. Data for the bub3 strain (AID 167); conditions: S. cerevisiae bub3 mutant strain, at 50.0 µM, hits give high values
Outline: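 Readout: yeast growth inhibition, expressed relative to vehicle-only wells. The test organism is a mutant strain from a panel with lesions in DNA repair or checkpoint genes.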

[6] = NCI Yeast Anticancer Drug Screen. Data for the mlh1 rad18 strain (AID 175); conditions: S. cerevisiae mlh1 rad18 strain growth inhibition; at 50.0 µM; hits give high values
Outline: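 In this whole-cell yeast screen, a strain with altered DNA damage repair is challenged with compound, and its growth is measured against matched vehicle-treated controls.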

Cc1c(C)c(Br)c(C)c(C)c1Br
growth inhibition [1]: -7.45% | growth inhibition [2]: -18.3% | growth inhibition [3]: 4.25% | growth inhibition [4]: 10.3% | growth inhibition [5]: -6.2% | growth inhibition [6]: -16.8%

CC(=O)OCCC1CC2c3[nH]c4ccccc4c3CCN2C1=O (stereo unspecified)
growth inhibition [1]: -3.85% | growth inhibition [2]: -7% | growth inhibition [3]: 15.9% | growth inhibition [4]: 0.85% | growth inhibition [5]: 10.7% | growth inhibition [6]: -22.1%

O=c1[nH]nc(SCc2ccccc2)c(=O)n1C(c1ccccc1)c1ccccc1
growth inhibition [1]: 26.4% | growth inhibition [2]: 12.4% | growth inhibition [3]: 18.6% | growth inhibition [4]: 28.2% | growth inhibition [5]: 8.05% | growth inhibition [6]: 5.3%

CC1=C(C(=O)O)CCCO1
growth inhibition [1]: -7.6% | growth inhibition [2]: 7.75% | growth inhibition [3]: 10.2% | growth inhibition [4]: -3% | growth inhibition [5]: -3.75% | growth inhibition [6]: 25.7%

O=S(=O)(c1ccccc1)N1C[C@@H]2[C@H](C1)[C@H]1C=C[C@@H]2C1
growth inhibition [1]: 1.95% | growth inhibition [2]: -12.3% | growth inhibition [3]: 13% | growth inhibition [4]: -4.8% | growth inhibition [5]: 42.6% | growth inhibition [6]: -11%

CC(C)COC(=O)c1cc(O)[nH]c(=O)c1
growth inhibition [1]: -19.6% | growth inhibition [2]: -7.8% | growth inhibition [3]: 1.75% | growth inhibition [4]: -40.1% | growth inhibition [5]: -15.5% | growth inhibition [6]: -6.8%

CN1CCN(Cc2cc(C(C)(C)C)cc(-c3ccccc3)c2O)CC1
growth inhibition [1]: 39.4% | growth inhibition [2]: -25.1% | growth inhibition [3]: 6.9% | growth inhibition [4]: 6.45% | growth inhibition [5]: 8% | growth inhibition [6]: 25.6%

COc1ccc2cc1Oc1ccc(cc1)CC1=NCCc3cc(OC)c(OC)c(c31)Oc1cc3c(cc1OC)CCN(C)C3C2 (stereo unspecified)
growth inhibition [1]: -8.75% | growth inhibition [2]: -14.6% | growth inhibition [3]: -12.4% | growth inhibition [4]: 4.5% | growth inhibition [5]: 3.15% | growth inhibition [6]: 9.4%

CNCCC(Oc1ccccc1OC)c1ccccc1 (stereo unspecified)
growth inhibition [1]: 30.2% | growth inhibition [2]: 8.9% | growth inhibition [3]: -1.2% | growth inhibition [4]: 10.8% | growth inhibition [5]: 5.25% | growth inhibition [6]: 19.1%

COc1ccc2c(c1)C/C(=C\c1cccc3ccccc13)C2=O
growth inhibition [1]: -51.9% | growth inhibition [2]: -19.3% | growth inhibition [3]: -0.15% | growth inhibition [4]: -23.1% | growth inhibition [5]: 28.1% | growth inhibition [6]: -0.7%

CCOC1(C)Oc2cc3c(cc2C(c2cc(OC)c(OC)c(OC)c2)C1C)OCO3 (stereo unspecified)
growth inhibition [1]: 12.4% | growth inhibition [2]: 1.55% | growth inhibition [3]: -6.75% | growth inhibition [4]: -29.4% | growth inhibition [5]: 1.4% | growth inhibition [6]: 32.5%

COc1ccc(NC(=O)CN)cc1
growth inhibition [1]: 1.3% | growth inhibition [2]: -9.9% | growth inhibition [3]: 0.2% | growth inhibition [4]: -2.55% | growth inhibition [5]: 7.6% | growth inhibition [6]: 0.7%

CC(=O)/C(C=Nc1c(C)n(C)n(-c2ccccc2)c1=O)=C(/C)O
growth inhibition [1]: 24.6% | growth inhibition [2]: 29% | growth inhibition [3]: 28.1% | growth inhibition [4]: 9.65% | growth inhibition [5]: 24.9% | growth inhibition [6]: 28.5%

Cc1cc(C)n(-c2ccncc2[N+](=O)[O-])n1
growth inhibition [1]: 7.55% | growth inhibition [2]: 17.9% | growth inhibition [3]: -2.45% | growth inhibition [4]: -13.8% | growth inhibition [5]: 9.05% | growth inhibition [6]: 0.2%

Nc1ccc2c(c1)Cc1cccc(N)c1-2
growth inhibition [1]: 31.8% | growth inhibition [2]: 11.2% | growth inhibition [3]: 0.7% | growth inhibition [4]: 11% | growth inhibition [5]: 7.2% | growth inhibition [6]: 1.9%

O=C(CBr)c1ccc(S(=O)(=O)c2ccccc2)cc1
growth inhibition [1]: 67.3% | growth inhibition [2]: 92.7% (active) | growth inhibition [3]: 85% (active) | growth inhibition [4]: 27.9% | growth inhibition [5]: 72.2% (active) | growth inhibition [6]: 78.3% (active)

[Cl][Pt+2][Cl].[NH-]C(CO)C([NH-])CO (stereo unspecified)
growth inhibition [1]: 32.4% | growth inhibition [2]: -47.9% | growth inhibition [3]: -10.3% | growth inhibition [4]: -15.8% | growth inhibition [5]: -27.9% | growth inhibition [6]: -61.5%

CCCC1(C)COC(/C=C/c2ccccc2)OC1 (stereo unspecified)
growth inhibition [1]: 6.85% | growth inhibition [2]: -9.7% | growth inhibition [3]: -8.3% | growth inhibition [4]: -1.85% | growth inhibition [5]: -8.2% | growth inhibition [6]: 8.4%

O=C(O)CCC(C(=O)O)N1C(=O)C2C3CCC(C3)C2C1=O (stereo unspecified)
growth inhibition [1]: -26% | growth inhibition [2]: -33.9% | growth inhibition [3]: -36.2% | growth inhibition [4]: -16% | growth inhibition [5]: -24.9% | growth inhibition [6]: -5.45%

O=c1c2cc3ccccc3cc2c(=O)n2n1CC(O)C(Br)C2 (stereo unspecified)
growth inhibition [1]: 64.7% | growth inhibition [2]: 20.9% | growth inhibition [3]: 36.5% | growth inhibition [4]: -28.6% | growth inhibition [5]: -3.2% | growth inhibition [6]: 17.7%

Cc1cc2oc3ccccc3c(=O)c2c(C)c1Cl
growth inhibition [1]: -18.1% | growth inhibition [2]: 5.1% | growth inhibition [3]: -9.65% | growth inhibition [4]: -3.1% | growth inhibition [5]: 10.4% | growth inhibition [6]: -3.6%

COc1ccc(N2C(=O)CSC2c2c[nH]c3ccccc23)cc1 (stereo unspecified)
growth inhibition [1]: -39.2% | growth inhibition [2]: -43.5% | growth inhibition [3]: -49.6% | growth inhibition [4]: -16.1% | growth inhibition [5]: -44% | growth inhibition [6]: -47%

O=S(=O)(Oc1ccc(-c2ccccc2)cc1Br)c1ccccc1
growth inhibition [1]: 13% | growth inhibition [2]: -0.85% | growth inhibition [3]: 5.55% | growth inhibition [4]: 8.3% | growth inhibition [5]: 1.8% | growth inhibition [6]: -5.6%

O=C(N/N=C\c1ccc([N+](=O)[O-])cc1)Nc1cccc2ccccc12
growth inhibition [1]: -49% | growth inhibition [2]: 13.3% | growth inhibition [3]: -42.4% | growth inhibition [4]: -14.4% | growth inhibition [5]: -1% | growth inhibition [6]: -41.8%

O=C(O)C#Cc1cccnc1
growth inhibition [1]: -10.9% | growth inhibition [2]: -14% | growth inhibition [3]: 0.75% | growth inhibition [4]: 6% | growth inhibition [5]: -3.4% | growth inhibition [6]: -16.9%

O=C1C2=C(c3ccccc31)C(c1ccc(Cl)cc1)N1C(=O)CCSC1=N2 (stereo unspecified)
growth inhibition [1]: 24.7% | growth inhibition [2]: 10.6% | growth inhibition [3]: 1.9% | growth inhibition [4]: 8.25% | growth inhibition [5]: 27.1% | growth inhibition [6]: 25.3%

COC(=O)/C(=N\NC(C)(C)C)C(C(=O)OC)C(=O)C(=O)Nc1cc(Cl)ccc1Cl (stereo unspecified)
growth inhibition [1]: 6.7% | growth inhibition [2]: -0.25% | growth inhibition [3]: -1.65% | growth inhibition [4]: 1% | growth inhibition [5]: -24.6% | growth inhibition [6]: 8.55%

CC(N)C(=O)NC(C)P(=O)(O)O (stereo unspecified)
growth inhibition [1]: 2.7% | growth inhibition [2]: 1.4% | growth inhibition [3]: -7.15% | growth inhibition [4]: -73% | growth inhibition [5]: 9.05% | growth inhibition [6]: 8.2%

CC(=O)OCC1OC(n2cc(I)c(=O)[nH]c2=O)C(OC(C)=O)C(OC(C)=O)C1OC(C)=O (stereo unspecified)
growth inhibition [1]: -29.9% | growth inhibition [2]: -22.1% | growth inhibition [3]: -12.2% | growth inhibition [4]: -27.4% | growth inhibition [5]: -29.5% | growth inhibition [6]: -13.2%

O=C1CC2(CCN(Cc3ccccc3)CC2)C(=O)N1N1CCCCC1
growth inhibition [1]: 50.9% | growth inhibition [2]: 33.3% | growth inhibition [3]: 57.8% | growth inhibition [4]: 41.9% | growth inhibition [5]: 43.8% | growth inhibition [6]: 50.4%

CC1(C)OCC2(CO1)CSCCCSCC1(COC(C)(C)OC1)CSCCCSC2
growth inhibition [1]: -5.65% | growth inhibition [2]: -12.9% | growth inhibition [3]: -8.75% | growth inhibition [4]: -11.8% | growth inhibition [5]: -25.5% | growth inhibition [6]: -3.8%

CCOC(=O)c1cc2sc(NC(=O)c3ccco3)nc2o1
growth inhibition [1]: 10.8% | growth inhibition [2]: 12.2% | growth inhibition [3]: 48.8% | growth inhibition [4]: 4.3% | growth inhibition [5]: 6.6% | growth inhibition [6]: 27.6%

CCc1cccc(CC)c1NC(=S)NC(=O)c1ccc(Br)cc1
growth inhibition [1]: -5.3% | growth inhibition [2]: -1.25% | growth inhibition [3]: -7.9% | growth inhibition [4]: 8.3% | growth inhibition [5]: -9.5% | growth inhibition [6]: -9.75%

C/C=C/C(=O)OCCc1ccccc1
growth inhibition [1]: 21.8% | growth inhibition [2]: 3.4% | growth inhibition [3]: 3.75% | growth inhibition [4]: -5.5% | growth inhibition [5]: 12.8% | growth inhibition [6]: 27.5%

CCN(CC)C(=S)SCCC(N)=O
growth inhibition [1]: -12.4% | growth inhibition [2]: -13.8% | growth inhibition [3]: -2.8% | growth inhibition [4]: 9.15% | growth inhibition [5]: -1.25% | growth inhibition [6]: -0.65%

O=[N+]([O-])c1ccc(N=Nc2c(O)[nH]c3ccc(Br)cc23)cc1
growth inhibition [1]: 22.4% | growth inhibition [2]: -20.2% | growth inhibition [3]: 14.3% | growth inhibition [4]: 10.8% | growth inhibition [5]: -15.4% | growth inhibition [6]: 15.3%

CN(C)CCNC(=O)c1cc([N+](=O)[O-])cn1C
growth inhibition [1]: 10.9% | growth inhibition [2]: -1.4% | growth inhibition [3]: 9.15% | growth inhibition [4]: 7.65% | growth inhibition [5]: 1.25% | growth inhibition [6]: -68.2%

CC(=O)N(C(C)=O)c1ccccc1/C=C1\CCOC1=O
growth inhibition [1]: -16.4% | growth inhibition [2]: -18.9% | growth inhibition [3]: -2.25% | growth inhibition [4]: -5.05% | growth inhibition [5]: 11.6% | growth inhibition [6]: -17.6%

Fc1ccc2c(c1)CC(CBr)O2 (stereo unspecified)
growth inhibition [1]: -14.2% | growth inhibition [2]: -8.5% | growth inhibition [3]: -4.5% | growth inhibition [4]: -23.9% | growth inhibition [5]: -1.95% | growth inhibition [6]: 2.8%

Clc1ccccc1C1Nc2ccccc2S1 (stereo unspecified)
growth inhibition [1]: 39.7% | growth inhibition [2]: 17.6% | growth inhibition [3]: 48.2% | growth inhibition [4]: -7.75% | growth inhibition [5]: 13.3% | growth inhibition [6]: 38.2%

OCCNCc1cccc(-c2ccccc2)c1O
growth inhibition [1]: 24.6% | growth inhibition [2]: 3% | growth inhibition [3]: 15.9% | growth inhibition [4]: -18.8% | growth inhibition [5]: 8.2% | growth inhibition [6]: 16.9%
